Source: PubChem BioAssay (NCI)
“And” between values parts separate entries of the source, which are not always exact repeats. Equal entries are not always repeated. About 83,000 compounds went through this panel and 20% of them were active in at least one assay; those are over-represented in the sample as a whole.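 Each cell line was grown in a 96-well plate and treated with one concentration of compound for 48 hours. Values below 10 were considered active.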 The source made the active and inactive calls.

Legend:
Assay in all cases: NCI-60 one-dose screen, 48 h (100 = growth as untreated, 0 = no growth, -100 = all killed)
[1] = test system: T-47D breast; conditions: 10 µM
[2] = test system: BT-549 breast; conditions: 10 µM
[3] = test system: MDA-MB-435 melanoma; conditions: 10 µM
[4] = test system: MCF7 breast
[5] = test system: HCT-116 colon; conditions: 10 µM
[6] = test system: HCC-2998 colon; conditions: 10 µM
[7] = test system: SW-620 colon; conditions: 10 µM
[8] = test system: KM12 colon; conditions: 10 µM

SMILES: CCCCCCCCCCCCCCCCCCOCC(COP(=O)([O-])OCC[N+](C)(C)C)OC (configuration not stated)
- growth [1]: 88% (inactive)
- growth [2]: 97.1% (inactive)
- growth [3]: 103% (inactive)
- growth ([4]; 10 µM): 81.4% (inactive)
- growth [5]: 65.1% (inactive)

SMILES: OCC1OC(n2cnc3c(=S)nc[nH]c32)C(O)C1O (configuration not stated)
- growth [1]: 100% (inactive) and 57.7% (inactive)
- growth [2]: 105% (inactive) and 66.2% (inactive)
- growth [3]: 106% (inactive) and 35.3% (inactive)
- growth ([4]; 10 µM): 108% (inactive) and 20.9% (inactive)
- growth [5]: 117% (inactive) and 39.8% (inactive)
- growth [6]: 100% (inactive) and 45.5% (inactive)

SMILES: OCC(O)C(O)C(O)C(/C=N/Nc1ccccc1)=N/Nc1ccccc1 (configuration not stated)
- growth [1]: 57.9% (inactive)
- growth [2]: 88.9% (inactive)
- growth [3]: 78% (inactive)
- growth [7]: 88.3% (inactive)
- growth ([4]; 10 µM): 88.3% (inactive)
- growth [5]: 84.4% (inactive)
- growth [6]: 84.2% (inactive)

SMILES: CO[C@H](C(=O)[C@@H](O)[C@@H](C)O)[C@@H]1Cc2cc3cc(OC4CC(OC5CC(O)C(O)C(C)O5)C(O)C(C)O4)c(C)c(O)c3c(O)c2C(=O)[C@H]1OC1CC(OC2CC(OC3CC(C)(O)C(O)C(C)O3)C(O)C(C)O2)C(O)C(C)O1 (some centres not stated)
- growth [1]: 7.17% (active)
- growth [2]: -19.9% (active)
- growth [3]: -62.9% (active)
- growth [7]: -25.1% (active)
- growth [5]: 5.29% (active)
- growth [8]: -5.71% (active)

SMILES: Clc1ccc(/C=C/c2ccccn2)c(Cl)c1
- growth [1]: 47.5% (inactive)
- growth [2]: 88.4% (inactive)
- growth [3]: 104% (inactive)
- growth [5]: 77.7% (inactive)
- growth [6]: 77.9% (inactive)

SMILES: NC(=O)SCC(=O)NNc1ccccc1
- growth [1]: 73.5% (inactive)
- growth [2]: 113% (inactive)
- growth [3]: 101% (inactive)
- growth [5]: 94.6% (inactive)
- growth [6]: 103% (inactive)
- growth [8]: 81.3% (inactive)

SMILES: O=C(C(=Cc1ccccc1)C(=O)c1ccccc1)c1ccccc1
- growth [1]: 65.5% (inactive) and 74.7% (inactive)
- growth [2]: 66% (inactive) and 103% (inactive)
- growth [3]: 63.5% (inactive) and 104% (inactive)
- growth [5]: 18.3% (inactive) and 62.2% (inactive)
- growth [6]: 92.4% (inactive) and 129% (inactive)

SMILES: NNc1c2ccccc2nc2ccccc12
- growth [1]: 74.6% (inactive)
- growth [2]: 43.8% (inactive)
- growth [3]: 49.4% (inactive)
- growth [5]: 40.1% (inactive)
- growth [6]: 57.1% (inactive)

SMILES: COc1ccc(CC(=O)c2ccc(O)cc2O)cc1
- growth [1]: 182% (inactive)
- growth [3]: 115% (inactive)
- growth ([4]; 10 µM): 108% (inactive)
- growth [5]: 96.6% (inactive)
- growth [6]: 107% (inactive)

SMILES: CCC(C)(C)c1cc(O)c(C(C)(C)CC)cc1O
- growth [1]: 60.3% (inactive)
- growth [2]: 10.7% (inactive)
- growth [3]: 27.7% (inactive)
- growth [5]: 16.6% (inactive)
- growth [8]: 55.3% (inactive)

SMILES: Nc1c2ccccc2nc2ccccc12
- growth [1]: 13.3% (inactive) and 30.4% (inactive) and 32.3% (inactive)
- growth [2]: 33.8% (inactive) and 69.9% (inactive) and 83.1% (inactive)
- growth [3]: 6.39% (active) and 30% (inactive) and 48.5% (inactive)
- growth [5]: 7.6% (active) and 17.9% (inactive) and 18.2% (inactive)
- growth [6]: 37.9% (inactive) and 24.7% (inactive) and 40.8% (inactive)

SMILES: COC(=O)C1C(O)C(C)C(O)C(C)C=C(C)C2=C3C(=C(C)C(=O)c4c(O)c(c(C)c(OC(C)=O)c43)NC(=O)C(C)=C/C=C\C(C)C(O)C(C)C1O)OCO2 (configuration not stated)
- growth [1]: 117% (inactive)
- growth [3]: 130% (inactive)
- growth [7]: 103% (inactive)
- growth ([4]; 10 µM): 103% (inactive)
- growth [5]: 96% (inactive)
- growth [6]: 145% (inactive)

SMILES: O=C1C=CC(=CC=C2C=CN(CCCCCCCCCCCO)C=C2)C=C1
- growth [2]: -11% (active)
- growth [3]: 18.9% (inactive)
- growth ([4]; 10 µM): 8.64% (active)
- growth [5]: 23.3% (inactive)
- growth [6]: 57.9% (inactive)
- growth [8]: 24.2% (inactive)

SMILES: CCCCCCCCCCCC[N+](C)(C)Cc1ccccc1
- growth [1]: 14.2% (inactive)
- growth [2]: -21.1% (active)
- growth [3]: 11.7% (inactive)
- growth [5]: 21.5% (inactive)
- growth [6]: 17.8% (inactive)
- growth [8]: -63.7% (active)

SMILES: O=C(Nc1ccc(C(=O)O)c(O)c1)c1ccccc1
- growth [1]: 101% (inactive) and 104% (inactive)
- growth [2]: 104% (inactive)
- growth [3]: 99% (inactive) and 99.1% (inactive)
- growth [5]: 107% (inactive) and 101% (inactive)
- growth [6]: 102% (inactive) and 106% (inactive)
- growth [8]: 120% (inactive)

SMILES: C[n+]1c2cc(N)ccc2cc2ccc(N)cc21
- growth [1]: -14.1% (active) and -9.22% (active) and -15% (active)
- growth ([4]; 10 µM): -3.9% (active) [middle of 4 runs]

SMILES: Cc1cc(O)c(C(C)C)cc1Cl
- growth [1]: 98.8% (inactive)
- growth [2]: 111% (inactive)
- growth [3]: 99.2% (inactive)
- growth [5]: 98.9% (inactive)
- growth [6]: 101% (inactive)

SMILES: O=C(O)COc1ccc(OCC(=O)O)cc1
- growth [1]: 5.61% (active)
- growth [2]: 20.9% (inactive)
- growth [3]: 30.4% (inactive)
- growth [5]: 9.02% (active)
- growth [6]: -34.2% (active)

SMILES: OC(CN1CCCC2CCCCC21)c1cc2ccccc2c2ccccc12 (configuration not stated)
- growth [1]: 14.9% (inactive)
- growth [2]: 46% (inactive)
- growth [3]: 32% (inactive)
- growth [5]: 1.99% (active)
- growth [6]: 13.5% (inactive)

SMILES: COc1c(O)cc2oc3cc(O)c(CC=C(C)C)c(O)c3c(=O)c2c1CC=C(C)C
- growth [1]: 48% (inactive)
- growth [2]: 105% (inactive)
- growth [3]: 70.1% (inactive)
- growth [5]: 23.7% (inactive)
- growth [6]: 42.1% (inactive)
- growth [8]: 38.1% (inactive)

SMILES: O=C1NC(=O)c2cc([N+](=O)[O-])ccc21
- growth [1]: 103% (inactive)
- growth [2]: 123% (inactive)
- growth [3]: 105% (inactive)
- growth [5]: 116% (inactive)
- growth [6]: 102% (inactive)
- growth [8]: 110% (inactive)

SMILES: CC(C)(C)CC(C)(C)c1ccc(OCCO)cc1
- growth [1]: 105% (inactive)
- growth [3]: 115% (inactive)
- growth ([4]; 10 µM): 137% (inactive)
- growth [5]: 102% (inactive)
- growth [6]: 110% (inactive)
- growth [8]: 99.4% (inactive)

SMILES: CCCCCCCCCCSC(=N)N
- growth [1]: -5.33% (active)
- growth [2]: 85.9% (inactive)
- growth [3]: 30% (inactive)
- growth [5]: 23.4% (inactive)
- growth [6]: -27.2% (active)
- growth [8]: 23.2% (inactive)

SMILES: O=C1C=C(O)c2ccccc2C1=O.[Ag]
- growth [1]: 79.5% (inactive)
- growth [2]: 115% (inactive)
- growth [3]: 111% (inactive)
- growth [5]: 111% (inactive)
- growth [6]: 88.8% (inactive)

SMILES: CN1CCN(CCCN2c3ccccc3Sc3ccc(C(F)(F)F)cc32)CC1
- growth [2]: 70.6% (inactive)
- growth [3]: 27.6% (inactive)
- growth ([4]; 10 µM): 13.9% (inactive)
- growth [5]: 36% (inactive)
- growth [6]: -6.16% (active)

SMILES: CC(=O)OCC(OC(C)=O)C(OC(C)=O)C(OC(C)=O)C(OC(C)=O)C(/C=N/Nc1ccccc1)=N/Nc1ccccc1 (configuration not stated)
- growth [3]: 65.6% (inactive)
- growth [7]: 49.7% (inactive)
- growth [5]: 64.1% (inactive)
- growth [6]: 91.2% (inactive)

SMILES: CCN1/C(=C/C=C/C=C/c2sc3ccccc3[n+]2CC)Sc2ccccc21
- growth [1]: -32.2% (active)
- growth [2]: -42.3% (active)
- growth [3]: -76.9% (active)
- growth [5]: -25.9% (active)
- growth [6]: -88.5% (active)

SMILES: CC[N+](CC)=c1ccc2nc3c(cc(N)c4ccccc43)oc-2c1
- growth [1]: -44% (active)
- growth [2]: -53.4% (active)
- growth [3]: -82.2% (active)
- growth [5]: -27.1% (active)
- growth [6]: -78% (active)

SMILES: O=[N+]([O-])C1=C(c2ccccc2)SC=C(c2ccccc2)S1
- growth [1]: 51.9% (inactive)
- growth [2]: 55.3% (inactive)
- growth [3]: 75.3% (inactive)
- growth [5]: 67% (inactive)
- growth [6]: 108% (inactive)
- growth [8]: 81.3% (inactive)

SMILES: CCO/C=C1\SC(=S)N(c2cccc(O)c2)C1=O
- growth [1]: 87.4% (inactive)
- growth [2]: 93.8% (inactive)
- growth [3]: 102% (inactive)
- growth [5]: 96.9% (inactive)
- growth [6]: 111% (inactive)
- growth [8]: 97.2% (inactive)

SMILES: CC(C)C1=C(O)C2=C(C(=O)C1=O)C1(C)CCCC(C)(C)C1CC2O (configuration not stated)
- growth ([4]; 100 µM): -23.1% (active) and -78.3% (active)

SMILES: O=C(/C=C/c1ccccn1)c1ccccc1
- growth [1]: 66.9% (inactive)
- growth [3]: 52.4% (inactive)
- growth [5]: -90.8% (active)
- growth [6]: 62.9% (inactive)
- growth [8]: 7.87% (active)

SMILES: CCCCCC(C)c1ccc(O)c(C)c1 (configuration not stated)
- growth [1]: 101% (inactive)
- growth [2]: 99.7% (inactive)
- growth [3]: 105% (inactive)
- growth [5]: 95.8% (inactive)
- growth [6]: 103% (inactive)
